Experiment [1] in a line: antimalarial activity against Dd2 strain (AID 2302;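 active = growth inhibition above 50% at the single 2 µM test dose, taken to imply half-maximal potency below 2 µM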;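 also: 0% = DMSO untreated growth and 100% = chloroquine plus artemisinin killed control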). Conditions: P. falciparum Dd2 in RBCs, LDH growth readout, 72 h; at 2 µM; active compounds read high.
The nature of experiment [2]: human hepatoma cell viability loss – ATP luminescence, cytotoxicity control for P. falciparum antimalarial project, primary screen (AID 2303;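 active = inhibition above 50%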;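 also: 0% = DMSO wells and 100% = digitonin-killed cells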). Conditions: HepG2 viability, 24-48 h, at 10 µM, active compounds read high.
Experiment [3] has as its target L-lactate dehydrogenase (Plasmodium falciparum (isolate CDC / Honduras)) (UniProt Q27743). In words: PfLDH activity inhibition – cell lysate, 3D7 strain, counter-screen for P. falciparum growth inhibition project (AID 2304).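 Also: 0% = vehicle and 100% = reference inhibitor.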 The following applies: P. falciparum 3D7 crude extract, LDH APAD/NBT absorbance; at 2 µM; active compounds read high.
Experiment [4] can be described thus: inhibition of 3D7 malaria parasite growth – strain 3D7 (AID 2306).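 Also: 0% = DMSO wells and 100% = chloroquine plus artemisinin control wells.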 The following applies: P. falciparum 3D7 erythrocytic growth, LDH absorbance, 72 h; at 2 µM; active compounds read high.
Experiment [5] concerns the target Calcium-dependent protein kinase 1 (Plasmodium falciparum (isolate 3D7)) (UniProt P62344). In words: PfCDPK1 kinase inhibitors, biochemical, TCAMS library (AID 1159585; cut-off not given, nearly all actives have IC50 up to about 0.98 µM;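 also: inhibitors leave more ATP so luminescence rises with inhibition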). The following applies: recombinant PfCDPK1, Kinase-Glo ATP depletion luminescence. For orientation: Kinase-Glo reads ATP consumption through a luciferase reaction.
In experiment [6] the target is Plasmodium falciparum protein kinase 6 (PK6, PF3D7_1337100) (UniProt Q8IDW1). In words: PfPK6 kinase inhibitors, biochemical, TCAMS library (AID 1159586). The following applies: recombinant PfPK6, Kinase-Glo ATP depletion luminescence.
In experiment [7] the target is Protein kinase 7 (PK7), Plasmodium falciparum 3D7 (PF3D7_0213400) (UniProt Q7YTF7). The experiment in a line: inhibition of Plasmodium PK7 catalytic activity – biochemical, TCAMS antimalarial set, Kinase-Glo luminescence (AID 1159587). Conditions: recombinant PfPK7, Kinase-Glo ATP depletion luminescence.
The target of experiment [8] is Calcium-dependent protein kinase 4 (Plasmodium falciparum (isolate 3D7)) (UniProt Q8IBS5). In words: PfCDPK4 kinase inhibitors, biochemical, TCAMS library (AID 1159588; cut-off not given, nearly all actives have IC50 up to about 0.91 µM). Conditions: recombinant PfCDPK4, Kinase-Glo ATP depletion luminescence.

Unmarked numbers belong to inactive results. For some assays here: Results with a measured potency or affinity are listed apart. Calls of active or inactive are those of the source. Unless noted, no rule for the calls is given here.

Chain of Plasmodium falciparum protein kinase 6 (PK6, PF3D7_1337100) (Q8IDW1 1-305): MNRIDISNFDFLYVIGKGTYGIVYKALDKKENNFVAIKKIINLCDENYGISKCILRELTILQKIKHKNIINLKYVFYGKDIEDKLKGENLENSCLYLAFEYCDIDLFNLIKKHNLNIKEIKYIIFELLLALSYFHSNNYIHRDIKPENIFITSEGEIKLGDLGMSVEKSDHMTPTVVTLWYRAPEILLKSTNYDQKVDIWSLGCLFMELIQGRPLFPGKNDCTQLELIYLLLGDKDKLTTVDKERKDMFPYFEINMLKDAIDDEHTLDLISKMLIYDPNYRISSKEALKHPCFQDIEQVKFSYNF
Chain of L-lactate dehydrogenase (Plasmodium falciparum (isolate CDC / Honduras)) (Q27743 whole entry, looked up): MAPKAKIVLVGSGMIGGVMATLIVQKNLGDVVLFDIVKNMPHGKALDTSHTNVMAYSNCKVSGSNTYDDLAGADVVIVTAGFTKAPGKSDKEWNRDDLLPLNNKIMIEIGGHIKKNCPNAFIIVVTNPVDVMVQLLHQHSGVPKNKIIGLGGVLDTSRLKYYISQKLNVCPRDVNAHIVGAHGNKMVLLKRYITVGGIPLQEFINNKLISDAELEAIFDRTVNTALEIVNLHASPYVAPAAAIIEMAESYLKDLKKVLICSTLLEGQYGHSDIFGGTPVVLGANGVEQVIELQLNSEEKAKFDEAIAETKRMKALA
Chain of Calcium-dependent protein kinase 4 (Plasmodium falciparum (isolate 3D7)) (Q8IBS5 whole entry, looked up): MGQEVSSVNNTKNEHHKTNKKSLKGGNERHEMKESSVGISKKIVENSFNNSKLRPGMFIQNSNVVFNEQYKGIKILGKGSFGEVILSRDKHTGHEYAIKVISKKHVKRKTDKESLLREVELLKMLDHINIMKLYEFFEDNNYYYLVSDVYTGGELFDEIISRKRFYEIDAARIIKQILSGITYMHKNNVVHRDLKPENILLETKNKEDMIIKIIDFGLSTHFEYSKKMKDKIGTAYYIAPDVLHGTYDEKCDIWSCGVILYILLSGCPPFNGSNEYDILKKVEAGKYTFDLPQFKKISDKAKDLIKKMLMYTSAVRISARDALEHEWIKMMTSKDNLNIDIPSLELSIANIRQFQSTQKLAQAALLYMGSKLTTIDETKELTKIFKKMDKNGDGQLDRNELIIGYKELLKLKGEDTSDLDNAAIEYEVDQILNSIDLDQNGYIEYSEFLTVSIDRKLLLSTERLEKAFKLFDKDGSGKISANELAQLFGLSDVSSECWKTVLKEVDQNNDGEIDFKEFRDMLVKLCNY
Chain of Protein kinase 7 (PK7), Plasmodium falciparum 3D7 (PF3D7_0213400) (Q7YTF7 1-343): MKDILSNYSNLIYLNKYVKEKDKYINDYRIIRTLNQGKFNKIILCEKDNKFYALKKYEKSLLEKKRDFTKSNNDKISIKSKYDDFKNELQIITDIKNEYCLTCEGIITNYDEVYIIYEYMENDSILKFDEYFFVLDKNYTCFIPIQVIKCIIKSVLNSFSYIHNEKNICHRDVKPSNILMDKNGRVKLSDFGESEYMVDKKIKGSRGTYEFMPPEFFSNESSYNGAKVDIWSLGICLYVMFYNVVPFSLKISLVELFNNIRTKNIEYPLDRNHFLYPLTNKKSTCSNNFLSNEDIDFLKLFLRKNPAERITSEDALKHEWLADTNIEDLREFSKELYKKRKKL
Chain of Calcium-dependent protein kinase 1 (Plasmodium falciparum (isolate 3D7)) (P62344 whole entry, looked up): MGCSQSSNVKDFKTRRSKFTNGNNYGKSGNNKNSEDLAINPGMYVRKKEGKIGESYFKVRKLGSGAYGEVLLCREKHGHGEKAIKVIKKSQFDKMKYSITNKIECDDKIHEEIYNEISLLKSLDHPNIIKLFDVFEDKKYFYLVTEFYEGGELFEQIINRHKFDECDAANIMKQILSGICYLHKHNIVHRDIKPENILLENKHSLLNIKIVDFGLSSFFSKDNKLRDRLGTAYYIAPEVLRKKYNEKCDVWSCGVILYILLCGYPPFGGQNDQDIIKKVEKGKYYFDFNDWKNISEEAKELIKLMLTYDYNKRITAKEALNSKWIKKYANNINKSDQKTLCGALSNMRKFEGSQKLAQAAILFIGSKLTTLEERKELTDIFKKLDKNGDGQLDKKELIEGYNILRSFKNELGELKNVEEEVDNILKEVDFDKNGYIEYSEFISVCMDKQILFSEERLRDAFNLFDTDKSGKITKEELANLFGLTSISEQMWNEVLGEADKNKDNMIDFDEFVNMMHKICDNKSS

Regarding `COC(=O)c1ccc(CCC(C)NCC(O)c2cccc(C(F)(F)F)c2)cc1` (configuration not stated), the growth inhibition in experiment [1] and in experiment [4] was 99% (active) throughout. Moreover, the figures for the inhibition in experiment [2] and in experiment [3] were 16% and -7%, respectively. The result in experiment [5], in experiment [6], in experiment [7] and in experiment [8] was inactive.

In the case of `COc1cc2nc(NCc3ccc(S(N)(=O)=O)cc3)nc(Nc3ccc(Oc4ccccc4)cc3)c2cc1OC`, the growth inhibition in experiment [1] was 100% (active); in experiment [4], 101% (active). Also, the inhibition (in general, the drop in the measured response relative to a control, in per cent) in experiment [2] is 14%; in experiment [3] it was -3%. Further, the outcome in experiment [5], in experiment [6], in experiment [7] and in experiment [8] was inactive.

Turning to `COc1ccccc1N1CCN(CCCCNC(=O)c2ccc(NC(=O)c3ccc4ccccc4c3)cc2)CC1`, the figures for the growth inhibition in experiment [1] and in experiment [4] were 18% and 97% (active), respectively. The inhibition in experiment [2] was 16%; in experiment [3], 1%. The result in experiment [5], in experiment [6], in experiment [7] and in experiment [8] was inactive.

Take `CCCCCCN1CCC(NCc2ccc(C)cc2)CC1`: the growth inhibition was 4% in experiment [1] and 93% (active) in experiment [4]. Also, the inhibition in experiment [2] is 16%; in experiment [3], -1%. Further, the outcome in experiment [5], in experiment [6], in experiment [7] and in experiment [8] was inactive.

Regarding `COc1cccc(CNC[C@@H](O)[C@H](Cc2ccccc2)NC(=O)c2cc(C3CCCC3)cc(N3CCCCS3(=O)=O)c2)c1`, the growth inhibition was 83% (active) in experiment [1] and 96% (active) in experiment [4]. In addition, the inhibition in experiment [2] is 7%; in experiment [3] it was 4%. The result in experiment [5], in experiment [6], in experiment [7] and in experiment [8] was inactive.

For `O=C(Nc1ccc(CCN2CCC(c3nc(COCC(F)(F)F)c(-c4ccccc4)o3)CC2)cc1)c1ccc(F)cc1`, the growth inhibition in experiment [1] was 3%; in experiment [4] it was 86% (active). Further, the results for the inhibition in experiment [2] and in experiment [3] were 9% and 3%, respectively. In addition, the result in experiment [5], in experiment [6], in experiment [7] and in experiment [8] was inactive.

For `CN1CCN(CC(=O)Nc2ccc(-c3ccc(-c4nc5ccccc5[nH]4)s3)cc2)CC1`, the growth inhibition in experiment [1] is 49%; in experiment [4], 101% (active). In addition, the inhibition in experiment [2] is 12%; in experiment [3], -1%. Besides, the outcome in experiment [5], in experiment [6], in experiment [7] and in experiment [8] was inactive.

Turning to `CCC(ON1C(N)=NC(N)=NC1(C)C)c1ccccc1` (configuration not stated), the growth inhibition in experiment [1] is -5%; in experiment [4], 96% (active). Besides, the inhibition was 61% (active) in experiment [2] and -4% in experiment [3]. Moreover, the result in experiment [5], in experiment [6], in experiment [7] and in experiment [8] was inactive.

As for `CCc1cn2c3c(cc(C(=O)N[C@@H](Cc4ccccc4)[C@H](O)CNC4CCOCC4)cc13)N(C(C)C)S(=O)(=O)CC2`, the values for the growth inhibition in experiment [1] and in experiment [4] were 99% (active) and 98% (active), respectively. For the same compound, the inhibition in experiment [2] was 0%; in experiment [3] it was -2%. Moreover, the result in experiment [5], in experiment [6], in experiment [7] and in experiment [8] was inactive.

`Cc1nc2ccccn2c1C1(O)C(=O)Nc2c(Cl)cc(Cl)cc21` (configuration not stated): the growth inhibition was 62% (active) in experiment [1] and 95% (active) in experiment [4]. Moreover, the inhibition in experiment [2] was -11%; in experiment [3], -3%. The outcome in experiment [5], in experiment [6], in experiment [7] and in experiment [8] was inactive.

As for `CC1(C)N=C(N)N=C(N)N1OCc1cc(Cl)c(Cl)cc1CON1C(N)=NC(N)=NC1(C)C`, the figures for the growth inhibition in experiment [1] and in experiment [4] were 100% (active) and 98% (active), respectively. The results for the inhibition in experiment [2] and in experiment [3] were 36% and 4%, respectively. Also, the outcome in experiment [5], in experiment [6], in experiment [7] and in experiment [8] was inactive.

`Cc1cccc(OCCCCON2C(N)=NC(N)=NC2(C)C)c1C`: the growth inhibition was 95% (active) in experiment [1] and 97% (active) in experiment [4]. Moreover, the inhibition in experiment [2] is 65% (active); in experiment [3], -3%. The outcome in experiment [5], in experiment [6], in experiment [7] and in experiment [8] was inactive.

`COc1ccc(CN(C)CCOc2ccc(NC(=O)c3cccc4c(=O)cc(-c5ccccc5)[nH]c34)cc2)cc1OC`: the growth inhibition was 44% in experiment [1] and 98% (active) in experiment [4]. Further, the inhibition was 13% in experiment [2] and -3% in experiment [3]. Also, the result in experiment [5], in experiment [6], in experiment [7] and in experiment [8] was inactive.

As to `NC(N)=Nc1ccc(CCc2ccc(N=C(N)N)cc2)cc1`, the growth inhibition in experiment [1] is 95% (active); in experiment [4], 96% (active). Further, the inhibition in experiment [2] was 57% (active); in experiment [3], -1%. The outcome in experiment [5], in experiment [6], in experiment [7] and in experiment [8] was inactive.

`O=C(Nc1ccc(Cn2ncc(N3CCCNCC3)c(Cl)c2=O)cc1)Nc1ccc(F)cc1[N+](=O)[O-]`: the growth inhibition in experiment [1] is -3%; in experiment [4], 90% (active). Moreover, the inhibition in experiment [2] is 11%; in experiment [3] it was -4%. Besides, the result in experiment [5], in experiment [6], in experiment [7] and in experiment [8] was inactive.

On to `CC[C@H](C)CNC(=O)c1cncc(-c2ccc(CNC3Cc4ccccc4C3)cc2)c1`, for which the results for the growth inhibition in experiment [1] and in experiment [4] were 95% (active) and 101% (active), respectively. Besides, the figures for the inhibition in experiment [2] and in experiment [3] were 14% and 3%, respectively. Besides, the result in experiment [5], in experiment [6], in experiment [7] and in experiment [8] was inactive.

`CN(C)Cc1ccc(-c2ccc(NC(=O)c3ccc4c(=O)n(Cc5ccoc5)cnc4c3)cc2)cc1`: the growth inhibition in experiment [1] was 16%; in experiment [4] it was 80% (active). The inhibition is 32% in experiment [2] and 3% in experiment [3]. In addition, the result in experiment [5], in experiment [6], in experiment [7] and in experiment [8] was inactive.

In the case of `CCOc1cc(C)ccc1NC1CCN(CCCCNC(=O)c2ccc(NC(=O)c3ccc(Cl)cc3)cc2)CC1`, the growth inhibition in experiment [1] was 70% (active); in experiment [4], 101% (active). For the same compound, the inhibition in experiment [2] is 17%; in experiment [3], -2%. Besides, the result in experiment [5], in experiment [6], in experiment [7] and in experiment [8] was inactive.

Regarding `CCCNCc1ccc(-c2ccc(CNC3Cc4ccccc4C3)cc2)nc1`, the values for the growth inhibition in experiment [1] and in experiment [4] were 32% and 97% (active), respectively. For the same compound, the inhibition in experiment [2] is 23%; in experiment [3] it was 1%. Also, the outcome in experiment [5], in experiment [6], in experiment [7] and in experiment [8] was inactive.

These data come from PubChem BioAssay.
